Source: the supplement of paper PMC8975748
Where a name gives a salt, the structure may show the parent alone.

Test system: Saccharomyces cerevisiae BY4741 SeMeCo community
Experiment: z-score of subpopulation abundance vs DMSO median, subpopulation auxotrophic for HLUM; higher = larger share of this subpopulation than in DMSO controls
Conditions: 10 µM; 24 h; SM minimal medium; subpopulation (auxotrophy): HLUM
Method: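 Fluorescent four-plasmid SeMeCo (self-establishing metabolically cooperating S. cerevisiae BY4741 community; plasmids pH-mRuby2, pL-mWasabi, pU-eCFP, pM-TagRFP657) was grown 24 h in minimal SM medium with each Selleck FDA-approved drug at 10 µM in 384-well plates. Cells were fixed and imaged by high-content confocal microscopy. For each auxotrophic subpopulation (and the prototroph), a z-score gives the deviation from the DMSO vehicle-control population median.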

| SMILES | z-score of subpopulation abundance |
| --- | --- |
| CO[C@H]1C[C@@H]2CC[C@@H](C)[C@@](O)(O2)C(=O)C(=O)N2CCCC[C@H]2C(=O)O[C@H]([C@H](C)C[C@@H]2CC[C@H](n3cnnn3)[C@H](OC)C2)CC(=O)[C@H](C)/C=C(\C)[C@@H](O)[C@@H](OC)C(=O)[C@H](C)C[C@H](C)/C=C/C=C/C=C/1C [Zotarolimus(ABT-578)] | 31.4 |
| Oc1ccc([C@H]2COc3cc(O)ccc3C2)cc1 [Equol] | 0.35 |
| C[C@]12CC[C@@H]3c4ccc(O)cc4C[C@@H](CCCCCCCCC[S+]([O-])CCCC(F)(F)C(F)(F)F)[C@H]3[C@@H]1CC[C@@H]2O (stereo not given in full) [Fulvestrant] | 1.35 |
| CC(=O)O[C@H]1C[C@@H]2CC[C@@H]3[C@H](CC[C@@]4(C)[C@H]3C[C@H]([N+]3(C)CCCCC3)[C@@H]4OC(C)=O)[C@@]2(C)C[C@@H]1N1CCCCC1 [Vecuronium Bromide] | 0.24 |
| Oc1cccc(O)c1 [Resorcinol] | -0.65 |
| CN1CCN(C2=Nc3cc(Cl)ccc3Nc3ccccc32)CC1 [Clozapine] | -0.29 |
| Nc1nc2[nH]cc(CCc3ccc(C(=O)N[C@@H](CCC(=O)O)C(=O)O)cc3)c2c(=O)[nH]1 [Pemetrexed] | -1.01 |
| COCCOC(=O)C1=C(C)NC(C)=C(C(=O)OC(C)C)C1c1cccc([N+](=O)[O-])c1 (stereo not given) [Nimodipine] | -0.14 |
| CC1=CC[C@@](O)(C(C)C)CC1 [Terpinen-4-ol] | 0.81 |
| NC(=O)c1ncn([C@@H]2O[C@H](CO)[C@@H](O)[C@H]2O)n1 [Ribavirin] | -0.37 |
| CC(C)(C)C(=O)OCOC(=O)[C@@H]1N2C(=O)[C@@H](/N=C/N3CCCCCC3)[C@H]2SC1(C)C [Pivmecillinam hydrochloride] | -0.19 |
| CC1(C)S[C@@H]2[C@H](NC(=O)[C@H](N)c3ccc(O)cc3)C(=O)N2[C@H]1C(=O)O [Amoxicillin Sodium] | -0.2 |
| NC[C@@H]1O[C@H](O[C@H]2[C@@H](O)[C@H](O[C@@H]3[C@@H](O)[C@H](N)C[C@H](N)[C@H]3O[C@H]3O[C@H](CO)[C@@H](O)[C@H](O)[C@H]3N)O[C@@H]2CO)[C@H](N)[C@@H](O)[C@@H]1O [Paromomycin Sulfate] | 0.85 |
| C[C@@H]1[C@H](O)[C@@H](C)/C=C/C=C/C=C/C=C/C=C/C=C/C=C/[C@H](O[C@@H]2O[C@H](C)[C@@H](O)[C@H](N)[C@@H]2O)C[C@@H]2O[C@](O)(C[C@@H](O)C[C@@H](O)[C@H](O)CC[C@@H](O)C[C@@H](O)CC(=O)O[C@H]1C)C[C@H](O)[C@H]2C(=O)O [Amphotericin B] | 163 |
| Nc1ccc(S(=O)(=O)NC(=O)c2ccccc2)cc1 [Sulfabenzamide] | 0.15 |
| CCCCCNC(=N)N/N=C/c1c[nH]c2ccc(OC)cc12 [Tegaserod Maleate] | 1.76 |
| CN1[C@@H]2CC[C@H]1C[C@@H](OC(=O)c1c[nH]c3ccccc13)C2 [Tropisetron HCl] | 1.3 |
| CCOc1cc(N)c(Cl)cc1C(=O)NCC1CN(Cc2ccc(F)cc2)CCO1 (stereo not given) [Mosapride] | 0.05 |
| COc1ccc([C@@H]2Sc3ccccc3N(CCN(C)C)C(=O)[C@@H]2OC(C)=O)cc1 [Diltiazem HCl] | -0.3 |
| CN(C)c1cc(NC(=O)CNC(C)(C)C)c(O)c2c1CC1CC3C(N(C)C)C(=O)C(C(N)=O)=C(O)C3(O)C(=O)C1=C2O (stereo not given) [Tigecycline] | -0.04 |

| SMILES | z-score of subpopulation abundance |
| --- | --- |
| C[n+]1ccccc1C=NO [Pralidoxime Iodide] | 0.03 |
| Clc1ccc(C(Cn2ccnc2)OCc2csc3c(Cl)cccc23)c(Cl)c1 (stereo not given) [Sertaconazole nitrate] | 28.5 |
| CCCCCOc1ccc(-c2ccc(-c3ccc(C(=O)N[C@H]4C[C@@H](O)[C@@H](O)NC(=O)[C@@H]5[C@@H](O)[C@@H](C)CN5C(=O)[C@H]([C@@H](C)O)NC(=O)[C@H]([C@H](O)[C@@H](O)c5ccc(O)cc5)NC(=O)[C@@H]5C[C@@H](O)CN5C(=O)[C@H]([C@@H](C)O)NC4=O)cc3)cc2)cc1 | 76 |
| CO/N=C(/C(=O)N[C@@H]1C(=O)N2C(C(=O)OCOC(=O)C(C)(C)C)=C(C)CS[C@H]12)c1csc(N)n1 [Cefetamet pivoxil hydrochloride] | 0.63 |
| CN1[C@@H]2CC[C@H]1C[C@@H](OC(=O)c1c[nH]c3ccccc13)C2 [Tropisetron] | 0.38 |
| CNS(=O)(=O)CCc1ccc2[nH]cc(C3CCN(C)CC3)c2c1 [Naratriptan HCl] | -0.77 |
| Cc1nnc(SCC2=C(C(=O)O)N3C(=O)[C@@H](NC(=O)Cn4cc(Cl)c(=O)c(Cl)c4)[C@H]3SC2)s1 [Cefazedone] | -0.54 |
| CC[C@H]1OC(=O)C[C@@H](O)[C@H](C)[C@@H](O[C@@H]2O[C@H](C)[C@@H](O[C@H]3C[C@@](C)(O)[C@@H](O)[C@H](C)O3)[C@H](N(C)C)[C@H]2O)[C@@H](CC=O)C[C@@H](C)C(=O)/C=C/C(C)=C/[C@@H]1CO[C@@H]1O[C@H](C)[C@@H](O)[C@@H](OC)[C@H]1OC [Tylosin] | 0.01 |
| O=C(NCCO[N+](=O)[O-])c1cccnc1 [Nicorandil] | -0.37 |
| CCOC(=O)C1=C[C@]2(CC)CCCN3CCc4c(n1c1ccccc41)[C@@H]32 [Vinpocetine] | 0.54 |
| CC1CCc2c(N3CCC(O)CC3)c(F)cc3c(=O)c(C(=O)O)cn1c23 (stereo not given) [Nadifloxacin] | 0.26 |
| CN(C)CCC[C@@]1(c2ccc(F)cc2)OCc2cc(C#N)ccc21 [Escitalopram Oxalate] | 0.18 |
| COC(=O)C1=C(C)NC(C)=C(C(=O)OCC(C)C)C1c1ccccc1[N+](=O)[O-] (stereo not given) [Nisoldipine] | 1.09 |
| CN(Cc1cnc2nc(N)nc(N)c2n1)c1ccc(C(=O)N[C@@H](CCC(=O)O)C(=O)O)cc1 [Methotrexate disodium] | 19.8 |
| CC(C[N+](C)(C)C)OC(N)=O (stereo not given) [Bethanechol chloride] | -0.3 |
| CC1(C)S[C@@H]2[C@H](NC(=O)Cc3ccccc3)C(=O)N2[C@H]1C(=O)O [Benzathine penicilline] | 0.29 |
| C#CCC(Cc1cnc2nc(N)nc(N)c2n1)c1ccc(C(=O)N[C@@H](CCC(=O)O)C(=O)O)cc1 (stereo not given in full) [Pralatrexate] | 1.08 |
| CCc1cc(C(N)=S)ccn1 [Ethionamide] | -0.72 |
| CC(C)[C@H](N)C(=O)OCC(CO)OCn1cnc2c(=O)[nH]c(N)nc21 (stereo not given in full) [Valganciclovir HCl] | -0.35 |
| CO/N=C(\C(=O)N[C@@H]1C(=O)N2C(C(=O)O)=C(CSc3nnnn3C)CS[C@H]12)c1csc(N)n1 [Cefmenoxime hydrochloride] | -0.52 |
